Assay outcomes (PubChem)
IL-1B inflam inh – inflammasome signaling inhibition, IL-1 beta readout | THP-1 LPS/ATP IL-1B secretion, AlphaLISA, 16 h; stronger effect = lower value | activity change, % at 57.5 µM | 360,000 tested, 4.7% active; in the data active means activity change below about -50%; inconclusive means mostly about -30% to -49%
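Secreted IL-1B measured by AlphaLISA bead assay after 16 h compound exposure of THP-1 cells; compounds (final up to 57.5 uM) added 1 h before LPS (250 ng/mL) and ATP (1.25 mM) stimulation; lower signal means less secretion.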
TDP1 cell noCPT – qHTS for Inhibitors of human tyrosyl-DNA phosphodiesterase 1 (TDP1): qHTS in cells in absence of CPT. AID 686978, 2013. 420,000 tested, 15% active. DT40 Tdp1-/- hTDP1 cells, no CPT, ATP luminescence, 48 h. Potency, µM (titrated, usually from 46.2 µM), inactives show at the top dose activity change, negative = growth inhibition, hits mostly inhibitors; further: potency means the concentration at half of the fitted maximal effect; nearly all actives have a fitted effect of over 55% in size
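Chicken DT40 Tdp1-/- cells complemented with human TDP1, screened without camptothecin (DMSO vehicle only), 400 cells/well. Compounds pin-transferred, cells incubated at 37 °C for at least 48 hr. Growth read as ATP-dependent luminescence (CellTiter-Glo, 30 min at RT).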
HT1080NT lethal – kills 2HG-producing HT-1080-NT fibrosarcoma cells | HT-1080-NT fibrosarcoma viability, CellTiter-Glo ATP luminescence, 48 h | Potency, µM (series often up to 46.1 µM), for inactives: at the highest dose activity, negative = less viability, most hits filed as cytotoxic | 360,000 tested, 1.6% active;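 further: NT is the 2HG producing partner of a matched IDH1 knockdown line; potency means the concentration at half of the fitted maximal effect; 0% = DMSO-treated cells and -100% = media-only wells without cells; nearly all actives have a fitted effect of over 55% in size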
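Luminescent CellTiter-Glo readout after 48 hours of compound exposure at 37 degrees C defined viability of HT-1080-NT cells. Activity was normalized to DMSO wells and cell-free media wells; concentration-response curves were fitted and assigned curve classes.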
HT1080 IDH1KD tx – kills HT-1080 cells with IDH1 knockdown | HT-1080 IDH1 knockdown viability, ATP luminescence, 48 h | Potency, µM (series often up to 46.1 µM), inactives show at the highest dose activity, negative = toxicity, actives largely listed as cytotoxic | 360,000 tested, 2% active | AID 686971;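 further: potency means the concentration at half of the fitted maximal effect; 0% = DMSO wells and -100% = cell-free medium wells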
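% activity derives from luminescence (CellTiter-Glo), normalised to DMSO and no-cell wells. HT-1080-IDH1KD cells, 750/well, had 48 h compound exposure at 37 °C.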
DT40 TDP1 CPT – growth inhibition of DT40 Tdp1-/-;hTDP1 cells with camptothecin (screen for TDP1 inhibitors); chicken DT40 Tdp1-/-;hTDP1 cells + 20 nM CPT, ATP luminescence, 48 h; Potency, µM (doses to about 46.2 µM), without a hit: top-dose activity change, negative = growth inhibition, usual class: inhibitors; 420,000 tested, 12% active; AID 686979; further: potency means the concentration at half of the fitted maximal effect; nearly all actives have a fitted effect of over 55% in size
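Chicken DT40 Tdp1-/- cells stably complemented with human TDP1 were seeded at 400 cells/well in medium containing 20 nM camptothecin, exposed to pin-transferred compounds, and grown at 37 °C for at least 48 hr. Viability was read as ATP luminescence.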
An asterisk follows results filed as active; u = inconclusive; x = no result given; ! = not confirmed by another sample; [ ] = dose if it differs, or a comment. Shown are actives, neighbours in structure and some others; about 19% of the full set was active somewhere. Unless noted, the call rests on the fitted dose curve; in most records, active means well fitted curve in the direction sought with a large enough effect; inconclusive means small, poorly fitted or top-dose-only effect, or another doubt; inactive means no such curve, though single readings can be large; an effect the other way counts as inactive or inconclusive. Unless noted, on the % scale 0 is the no-effect control and ±100 the full control effect.

SMILES | IL-1B inflam inh | TDP1 cell noCPT | HT1080NT lethal | HT1080 IDH1KD tx | DT40 TDP1 CPT
CN1CCN(c2ccc(NC(=O)c3sc4ccccc4c3Cl)cc2)CC1 | u | 13µM* | -5% | -3% | 12µM*
CN(CC(=O)Nc1ccccc1Cl)C(=O)c1cccc(-n2cccc2)c1 | -1 | u | 0% | -15% | -18%
CCOc1ccc(-c2nonc2NC(=O)c2oc3ccc(F)cc3c2C)cc1 | x | 0.82µM* | x | x | 0.92µM*
O=C(OCc1ccccc1)N1C=CCC[C@@H]1c1c(Cl)cccc1Br | 0 | u | -4% | 4% | u
O=C1C(c2ccc(C(F)(F)F)cc2)=C(Nc2ccc(Cl)cc2)c2ccccc21 | x | 12µM* | x | x | 16µM*
CC1(C(=O)NCc2ccco2)CCN1C(=O)C1(c2ccccc2)CC1 (stereo not drawn) | -107* | 5.2µM* | -50% | -18% | 4.6µM*
O=C1NC(Cc2ccc(O)cc2)c2nc3ccc(F)cc3c(=O)n2-c2cc3ccccc3cc21 (stereo not drawn) | -18 | 26µM* | 12µM* | 16µM* | u
COc1ccccc1NC(=O)COc1coc(CN2CCN(c3ccccc3)CC2)cc1=O | -5 | -27% | 2% | -2% | -21%
C[C@H]1[C@@H](c2ccccc2)Oc2ccc(Cl)cc2S(=O)(=O)N1Cc1ccc(F)cc1F | -8 | u | 0% | 1% | u
Cc1c(Cl)cccc1NC(=O)C1CC(=O)N(C2CCCC2)C1 (stereo not drawn) | -58* | -7% | -1% | 6% | 0%
CCCNC(=S)Nc1ccc(Cl)cc1C | 3 | -12% | 14% | 16% | -2%
COC(=O)[C@]1(C)N[C@H](c2ccc(-c3ccc(F)cc3)cc2)[C@@H]2C(=O)N(C)C(=O)[C@@H]21 | -16 | u | 2% | 8% | u
COc1ccc2c(c1)c(CC(=O)Nc1nnc(C3CC3)s1)c(C)n2C(=O)c1ccc(Cl)cc1 | 6 | 8.2µM* | 23µM* | u | 15µM*
Cc1cc(C)c(OCCCNC2CCCC2)c(Br)c1 | -55* | 7.3µM* | u | u | 13µM*
COc1ccc(C(=O)n2c(N)nc3ccccc32)cc1OC | 0 | u | 19% | 19% | u
COc1cc(C[C@@H]2C(=O)OC[C@H]2Cc2ccc(OC)c(OC)c2)ccc1O | 3 | 2.6µM* | 0% | -10% | 2.3µM*
Cc1c(CN2CCOc3ccc(C(C)(O)COc4ccccc4)cc3C2)cnn1C (stereo not drawn) | x | -29% | x | x | -7%[9.04 µM]
Cc1cccc(C)c1NC(=O)CCC(=O)N1Cc2ccccc2Oc2ncccc21 | x | -26% | x | x | -7%
C=CCOc1cccc(C(=O)Nc2ncn[nH]2)c1 | 5 | 1% | 7% | 16% | -9%
COc1ccc(N(CC(=O)NCCSCc2ccccc2Cl)S(C)(=O)=O)cc1Cl | 0 | u | -3% | -1% | 12µM*
Cc1ccc(C(=O)Nc2cccnc2)cc1C | -23 | -29% | 1% | 5% | 0%
O=C(Nc1ccc(F)c(Cl)c1)c1cc(C2CCCN(S(=O)(=O)c3cccc4cccnc34)C2)on1 (stereo not drawn) | 3 | 26µM* | -11% | -19% | u
C=CCSCC=C | x | -12% | x | x | 9%
CCCCNC(=O)C1(C)CCC(=O)N1CCc1c[nH]c2ccccc12 (stereo not drawn) | 7 | -4% | u | 18% | 1%
COc1ccc(CC(=O)Nc2ccc(S(=O)(=O)N3CCOCC3)cc2)cc1 | -1 | -24% | 0% | 3% | -18%
SMILES | IL-1B inflam inh | TDP1 cell noCPT | HT1080NT lethal | HT1080 IDH1KD tx | DT40 TDP1 CPT
CCc1ccc(-n2cc(-c3ccc([N+](=O)[O-])cc3)[nH]c2=S)cc1 | -26 | -5% | 0% | -8% | 3%
Cc1c(Nc2nc(-c3ccc(Cl)cc3)cs2)c(=O)n(-c2ccccc2)n1C | u | 10µM* | -7% | -17% | u
Cc1cc(C)c(S(=O)(=O)/N=C2\C=C(NS(=O)(=O)c3ccccc3)C(=O)c3ccccc32)c(C)c1 | 30 | -18% | -6% | -7% | u
CCCCCCCCCC(=O)N[C@H](CN1CCOCC1)[C@H](O)c1ccccc1 | -13 | 23µM*! | 16µM* | u | u
Cc1ccc(C)c(N2CCN(CCCNC(=O)Cn3ncc4c5ccccc5n(C)c4c3=O)CC2)c1 | x | 10µM* | x | x | 15µM*
COC(=O)c1c(CCl)noc1C(=O)NCC1CCCO1 (stereo not drawn) | 90 | -74% | -18% | 23µM* | u
Cc1ccc(C)c(C(C)NC(=S)NC2CCCCC2)c1 (stereo not drawn) | 31 | u | u | u | 26µM*
CCN1CCN(CCCNC(=O)c2ccc3c(c2)N(Cc2ccccc2)CCS3)CC1 | -27 | u | -18% | u | 23µM*
Cn1nc(C(=O)NNC(=O)c2ccc(Cl)c(S(N)(=O)=O)c2)c2ccccc2c1=O | 5 | -1% | 5% | 13% | 16%
Cc1cc(C)n2nc(-c3ccco3)nc2n1 | 8 | 4% | 19% | 17% | 4%
CC(C)c1ccc(NC2CCCN(C(=O)c3ccc(N4CCOCC4)cc3)C2)cc1 (stereo not drawn) | -6 | 16µM* | -10% | -13% | u
CCc1ccc(-c2nc(CS(=O)CC(=O)O)c(C)o2)cc1 (stereo not drawn) | 52 | 0% | 0% | 0% | u
COc1cc2ccccc2cc1C(=O)Nc1ccccc1N1CCN(S(C)(=O)=O)CC1 | -15 | 21µM* | 3% | -13% | 21µM*
CCOC(=O)C1CCN(C2=NC(=O)/C(=C/c3ccc(OC)c(OC)c3)S2)CC1 | -18 | u | 0% | 0% | -14%
O=c1cnc2cnc(Nc3ccccc3)nc2n1C1CC1 | x | u | x | x | -34%
COc1cc(C(=O)Nc2nc3ccc(C)cc3s2)ccc1OCc1c(C)noc1C | -6 | 18µM* | 5% | 3% | 18µM*
CCOc1cc(C=NNC(=O)c2cccc(S(=O)(=O)N3CCCC3)c2)ccc1O | -2 | u | -7% | 0% | -29%
CCOc1cc(C)cc2oc(=O)cc(-c3ccccc3)c12 | 32 | 21µM* | 0% | 0% | 13µM*
O=C(NCC1COc2ccccc2O1)c1ccc(F)c(S(=O)(=O)N2CCOCC2)c1 (stereo not drawn) | 14 | u | -8% | -4% | 18µM*
COc1ccc(Br)c(C(=O)OCC(=O)N2CCC(Cc3ccccc3)CC2)c1 | -24 | u | -1% | -1% | -25%
CSc1nc(N(C)NC(=O)c2ccc(F)cc2)c2ccccc2n1 | 75 | 0.73µM* | u | 0.52µM* | 0.58µM*
Cc1c(C(=O)N/N=C/c2ccc(-c3ccccc3[N+](=O)[O-])o2)sc(N)c1C#N | 52 | 13µM* | u | u | 16µM*
N#CCCN(Cc1cccs1)C(=O)c1ccc(Cl)cc1 | 0 | -9% | -2% | -1% | 2%
